Experimental findings from PubChem BioAssay are described below.

Test [1] relates to Human papillomavirus type 1a protein E7 (residues 44-93). Briefly: HPV1a E7 fragment binders on microarrays, primary screen, biochemical, small-molecule microarray, residues 44-93, 635 nm fluorescence (AID 1108).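 Further: E7 fragment applied at 1 µg/mL in TBST for 1 h at 4 C; score combines spot fluorescence with its signal to noise ratio.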 The conditions noted are these: small-molecule microarray binding, fluorescence 635 nm; higher = more signal.
The nature of test [2]: modulators of HCV replicon luciferase signal, primary screen, HCV replication inhibitor project, Huh7 cells, luciferase reporter (AID 1109).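 Further: huh7 hepatoma cells harbouring a luciferase neomycin HCV replicon reporter; luciferase luminescence as measure of HCV replicon replication; test concentration not given here.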 The conditions noted are these: 48 h, higher = more signal.
Test [3] concerns the target Left-right determination factor 2 (Homo sapiens) (UniProt O00292). Briefly: LEFTY2 binders on small-molecule microarrays, primary screen, biochemical, small-molecule microarray, 635 nm fluorescence scan (AID 1110). The conditions noted are these: LEFTY2 binding, higher = more signal.
Test [4] concerns the target Calmodulin-1 (Homo sapiens) (UniProt P0DP23). Briefly: CALM1 binders on microarrays, EGTA buffer, profiling panel, biochemical, small-molecule microarray, Cy5-labelled CALM1 (AID 1111).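 Further: labelled calmodulin applied in Tris saline Tween buffer holding calcium plus EGTA and DTT.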 The conditions noted are these: Cy5-CALM1 binding fluorescence, higher = more signal.
Test [5] has the same target. The test is described as follows: calcium-bound CALM1 binders on microarrays, profiling panel, artefact control for SMM control-protein annotation, biochemical, small-molecule microarray, Cy5-labelled CALM1, plus calcium (AID 1112).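 Further: score merges spot fluorescence with signal to noise from triplicate slides.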 The conditions noted are these: Cy5-CALM1 binding fluorescence, higher = more signal.
Test [6] in a line: small-molecule microarray binders of probe aWnt5a, primary screen, biochemical, biotinylated probe, 635/667 nm fluorescence (AID 1113).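 Further: score merges 667 nm fluorescence intensity with signal-to-noise per printed feature.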 The conditions noted are these: higher = more signal.
A short description of test [7]: small-molecule microarray binders of probe aShh, primary screen, biochemical, biotinylated probe, 635/667 nm fluorescence (AID 1114).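 Further: probe is biotin-labelled aShh protein from a stem cell growth factor screen; measures binding of labelled protein to compounds printed on the slide; score merges feature fluorescence at 667 nm with signal-to-noise.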 The conditions noted are these: higher = more signal.
Test [8] in a line: small-molecule microarray binders of probe aNog, primary screen, biochemical, biotinylated probe, 635/667 nm fluorescence (AID 1115).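 Further: probe is biotinylated aNog protein used at 0.15 µg/mL for 1 h at 4 C; z-score combines 667 nm fluorescence of each spot with its signal to noise.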 The conditions noted are these: higher = more signal.
In test [9] the target is Torsin-1A-interacting protein 1 (Homo sapiens) (UniProt Q5JTV8). Briefly: LAP1 binders from COS7 cell lysate, primary screen, small-molecule microarray, 635/667 nm fluorescence (AID 1116). The conditions noted are these: COS7-hLAP1 lysate binding, 635 nm fluorescence, higher = more signal.
Test [10] deals with Alpha-bungarotoxin (Bungarus multicinctus) (UniProt P60615). Briefly: alpha-bungarotoxin binders on microarray, profiling panel, artefact control for SMM control protein annotation, biochemical, small-molecule microarray, Alexa647 label, 635/667 nm fluorescence (AID 1117). The conditions noted are these: alpha-BTX-A647 binding fluorescence, higher = more signal.

Structures are written as SMILES.

Torsin-1A-interacting protein 1 (Homo sapiens), sequence (Q5JTV8 whole entry, looked up): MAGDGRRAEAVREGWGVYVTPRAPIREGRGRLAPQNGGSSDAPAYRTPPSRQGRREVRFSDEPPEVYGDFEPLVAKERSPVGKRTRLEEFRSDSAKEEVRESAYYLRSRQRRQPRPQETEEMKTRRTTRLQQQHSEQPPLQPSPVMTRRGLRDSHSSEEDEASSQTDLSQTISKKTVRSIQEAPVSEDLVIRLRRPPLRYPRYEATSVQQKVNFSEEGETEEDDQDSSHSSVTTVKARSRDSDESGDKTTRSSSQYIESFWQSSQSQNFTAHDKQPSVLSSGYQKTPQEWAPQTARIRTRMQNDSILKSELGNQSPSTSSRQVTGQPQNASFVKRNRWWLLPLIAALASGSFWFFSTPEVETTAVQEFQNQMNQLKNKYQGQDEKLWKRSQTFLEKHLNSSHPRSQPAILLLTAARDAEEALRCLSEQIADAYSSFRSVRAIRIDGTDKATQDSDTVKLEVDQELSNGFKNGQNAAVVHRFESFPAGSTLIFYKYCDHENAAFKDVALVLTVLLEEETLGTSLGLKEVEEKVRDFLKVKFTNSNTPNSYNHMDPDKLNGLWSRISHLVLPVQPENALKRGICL
Left-right determination factor 2 (Homo sapiens), sequence (O00292 whole entry, looked up): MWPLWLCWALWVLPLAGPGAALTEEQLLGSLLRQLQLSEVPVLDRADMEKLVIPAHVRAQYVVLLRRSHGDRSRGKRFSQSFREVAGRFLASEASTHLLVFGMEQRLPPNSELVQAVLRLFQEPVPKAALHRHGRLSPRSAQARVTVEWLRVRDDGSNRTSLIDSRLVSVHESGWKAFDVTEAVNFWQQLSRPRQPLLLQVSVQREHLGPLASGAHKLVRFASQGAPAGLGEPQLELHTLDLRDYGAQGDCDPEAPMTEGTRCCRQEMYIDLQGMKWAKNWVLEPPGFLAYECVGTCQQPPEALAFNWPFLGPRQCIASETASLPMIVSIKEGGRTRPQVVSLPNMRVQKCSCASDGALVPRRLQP
Alpha-bungarotoxin (Bungarus multicinctus), sequence (P60615 whole entry, looked up): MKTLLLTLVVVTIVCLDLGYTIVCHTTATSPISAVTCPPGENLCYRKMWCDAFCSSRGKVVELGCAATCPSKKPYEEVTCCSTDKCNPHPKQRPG

For the molecule `C=CCC(OC(C)=O)[C@@H]1[C@@H](N(Cc2ccc(-c3ccccc3)cc2)C(=O)c2ccc(C)cc2)c2cc(OCCCO)ccc2N1C(=O)c1ccc2ccccc2c1` (stereo not given in full), the composite z-score in test [1] was -0.129; in [3] it was -0.103; in test [4], 0.0626; in test [5], 0.235; in test [6], -0.0222; in [7], -0.17. Moreover, the composite z-score in test [8] was -0.448; in [9] it was 0.202; in test [10], 0.408. The molecule also registered a z-score in [2] of -0.33.
Take `CC(C)C(=C=CC[C@@H](O)c1ccc(OCCO)cc1)CCO`: the composite z-score is 0.0426 in test [1]; -0.141 in test [3]; 0.236 in test [4]; -0.421 in test [5]; -0.18 in [6]; -0.237 in [7]. In addition, the composite z-score was -0.178 in test [8], -0.117 in test [9] and 0.441 in test [10]. Besides, in test [2], the z-score was -0.283.
For `Cc1ccccc1C(O)C1C=CC2C(=O)N(c3ccccc3)C(=O)C2N1Nc1ccccc1F` (stereo not given), the composite z-score was 1.34 in test [1]; -0.0612 in [3]; 2.36 in test [4]; 0.789 in test [5]; 0.156 in test [6]; 0.232 in [7]. For the same molecule, the results for the composite z-score in [8], in test [9] and in test [10] were 1.81, 1.78 and 1.83, respectively. This molecule also showed a z-score in test [2] of 1.97.
On to `C=CCNC(=O)[C@H]1[C@@H]2C(=O)O[C@@H](c3ccccc3)[C@@H](c3ccccc3)N2[C@@H](c2ccccc2OCCO)[C@]12C(=O)N(C(=O)OCCOC)c1ccccc12`, for which the composite z-score is 1.11 in [1]; 0.142 in test [3]; 0.336 in [4]; 0.287 in test [5]; -0.124 in [6]; 0.0684 in test [7]. For the same molecule, the composite z-score amounted to 0.86 in [8], 1.13 in test [9] and 1.53 in test [10]. Also, the z-score in test [2] was -3.16.
`CC(=O)n1cc(C(O)C2C=CC3C(=O)N(c4ccccc4)C(=O)C3N2Nc2ccccc2F)c2ccccc21` (stereo not given): the composite z-score in [1] was 1.13; in test [3], -0.747; in test [4] it was 1.64; in test [5], -0.494; in test [6], -0.0566; in [7] it was 0.0723. In addition, the composite z-score in test [8] was -0.305; in test [9], 0.488; in test [10], 0.403. The molecule also gave a z-score in [2] of -0.159.
Turning to `CC(=O)NCCCC[C@@H]1NC(=O)[C@@H]2C[C@H](C(=O)NCCCCCC[N+](C)(C)C)[C@H](c3ccc(O)cc3)N2C1=O`, the composite z-score was 1.11 in test [1]; 0.943 in [3]; -0.504 in test [4]; -0.901 in [5]; -0.15 in test [6]; 0.0278 in test [7]. The composite z-score was -0.347 in test [8], 0.343 in test [9] and -0.659 in test [10]. In addition, in [2], the z-score came to 0.825.
Take `C=C(CCCC)C(=O)CC[C@H](OC(=O)c1cccnc1)c1ccc(CO)o1`: the composite z-score is 1.07 in [1]; 1.16 in test [3]; 0.223 in test [4]; -0.183 in [5]; -0.0462 in test [6]; 0.191 in test [7]. Besides, the results for the composite z-score in [8], in test [9] and in test [10] were -0.116, 0.706 and 0.542, respectively. The molecule also showed a z-score in [2] of -1.26.
Turning to `C#CCN([C@H](/C=C/C1CC1)[C@@H](O)Cc1ccccc1)[C@@H](Cc1ccccc1)C(=O)OC`, the composite z-score in test [1] was -0.197; in [3], 0.0052; in [4] it was -0.752; in test [5], -0.861; in test [6], -0.124; in test [7] it was 0.0639. Further, the composite z-score was -0.33 in test [8], -0.188 in [9] and -0.0484 in test [10]. In test [2], this molecule showed a z-score of -2.64.
Consider `CN1C(=O)C2C(C1=O)C1C=C(c3ccc(CO)cc3)C2C(c2cccs2)N1C` (stereo not given), for which the composite z-score in test [1] is 0.104; in test [3], -0.112; in test [4], 1.47; in test [5] it was 0.312; in test [6] it was -0.1; in test [7] it was -0.0553. Further, the composite z-score is -0.12 in test [8], 2.17 in test [9] and 1.86 in [10]. Moreover, in [2], the z-score amounted to 0.706.
With `COC(=O)[C@@H]1N=C(c2ccc(OCCCO)cc2)O[C@@H]1c1ccccc1CN=[N+]=[N-]`, the composite z-score in [1] was 1.41; in [3] it was -0.769; in [4], 0.393; in test [5], -0.292; in test [6], 0.0224; in [7], 0.131. Further, the results for the composite z-score in test [8], in [9] and in [10] were 1.29, 0.609 and 0.893, respectively. In addition, the z-score in test [2] is -2.67.
For `N#Cc1ccc(C(O)C2C=CC3C(=O)N(c4ccccc4)C(=O)C3N2Nc2ccc([N+](=O)[O-])cc2)cc1` (stereo not given), the composite z-score in [1] turned out to be 0.632; in [3] it was 0.0058; in test [4], 2.16; in test [5] it was 1.14; in test [6] it was 0.222; in [7] it was 0.0434. The composite z-score in [8] was 0.595; in [9] it was 1.69; in test [10], 1.96. Besides, in [2], the z-score was -1.2.
With `C=CC[C@]1(C(=O)NCc2ccccc2)COC(c2ccc(OCCCO)cc2)=N1`, the composite z-score is -0.298 in test [1]; -1 in [3]; 0.388 in test [4]; -0.733 in [5]; 0.0293 in [6]; 0.0982 in test [7]. The composite z-score was determined as 0.54 in test [8], 3.03 in [9] and 3.83 in test [10]. This molecule registered a z-score in test [2] of -1.65.
Take `O=C1c2ccccc2[C@](Cc2ccccc2I)(C(=O)O)[C@H](c2ccc(CO)cc2)N1Cc1ccccc1`: the composite z-score was 1.17 in test [1]; -1.04 in test [3]; 1.34 in test [4]; 0.83 in test [5]; -0.0846 in [6]; -0.26 in test [7]. In addition, the composite z-score was -0.215 in [8], 0.712 in test [9] and 2.38 in [10]. Also, the z-score in [2] is -0.837.
As to `Cc1ccc(S(=O)(=O)N2[C@@H](c3ccccc3)C(C(=O)O)=CC[C@H]2c2ccc(C#N)cc2)cc1`, the composite z-score is 1.24 in test [1]; -0.145 in [3]; 0.302 in test [4]; -0.269 in [5]; 0.0267 in [6]; 0.385 in test [7]. Moreover, the composite z-score in test [8] worked out at 0.823; in test [9] it was 1.84; in test [10] it was 1.57. Moreover, the z-score in test [2] was -0.494.
In the case of `CCC[C@@H]1C=C(C(=O)OCC)[C@H](c2ccccc2)N1S(=O)(=O)c1ccc(C)cc1`, the composite z-score in test [1] is 1.04; in test [3], 1.06; in test [4] it was 1.99; in [5], 0.409; in [6], 0.145; in test [7], -0.195. Further, the composite z-score is -0.413 in test [8], 1.69 in test [9] and 1.26 in [10]. Also, the z-score in test [2] was -1.84.
As to `CN(C)CCCC[C@@H]1NC(=O)[C@@H]2C[C@H](C(=O)NCCCCCCNC(=O)CS)[C@H](c3cccc(OCCO)c3)N2C1=O`, the composite z-score in [1] was -0.275; in test [3], 0.0929; in [4], -0.172; in test [5] it was -0.221; in test [6], -0.0478; in test [7] it was -0.209. Besides, the figures for the composite z-score in test [8], in [9] and in test [10] were -0.103, 0.947 and 0.0727, respectively. This molecule showed a z-score in [2] of -0.149.
In the case of `CCCC[C@H]1OB(O)C[C@H]2C1=C(COC)C[C@H]1C(=O)C=CC(=O)[C@H]12`, the composite z-score is 0.275 in [1]; 0.594 in test [3]; -0.321 in test [4]; -0.728 in test [5]; -0.101 in test [6]; 0.0062 in test [7]. In addition, the composite z-score is -0.0344 in [8], -0.22 in test [9] and 0.567 in test [10]. Besides, in test [2], the z-score was -1.33.
